According to PubChem BioAssay (NCI):
The panel holds about 83,000 compounds, 20% with a hit somewhere; the sample as a whole holds those more often.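 Interpretation: 100, growth as untreated; towards 0, rising growth inhibition; 0, no net growth; 0 to -100, cell death. Compounds scoring below 10 were considered active.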 Calls of active or inactive are those of the source.

Tests used:
Experiment in all cases: NCI-60 one-dose screen, 48 h (100 = growth as untreated, 0 = no growth, -100 = all killed)
Conditions in all cases: 10 µM unless noted
T-47D breast = tested on: T-47D breast
BT-549 breast = tested on: BT-549 breast
MDA-MB-435 melanoma = tested on: MDA-MB-435 melanoma
SW-620 colon = tested on: SW-620 colon
MCF7 breast = tested on: MCF7 breast
HCT-116 colon = tested on: HCT-116 colon
HCC-2998 colon = tested on: HCC-2998 colon
KM12 colon = tested on: KM12 colon

Measured: growth

CCOC(=O)c1c(Nc2ccccc2)nn2c(-c3cccs3)ccnc12
inactive: T-47D breast 79.2% | BT-549 breast 109% | MDA-MB-435 melanoma 87.5% | SW-620 colon 88.7% | MCF7 breast 90.5% | HCT-116 colon 78% | HCC-2998 colon 100% | KM12 colon 82.1%

CCCCCc1ccc(S(=O)(=O)Nc2cccc(-c3csc(NC(=O)CCCCCN4CCN(CCO)CC4)n3)c2)cc1
inactive: T-47D breast 73.5% | BT-549 breast 102% | MDA-MB-435 melanoma 36.8% | SW-620 colon 25.6% | MCF7 breast 19.8% | HCT-116 colon 30.3% | HCC-2998 colon 41.5% | KM12 colon 88%

Cc1ccc(NC(=S)NNC(=S)Nc2ccc(C)cc2)cc1
inactive: T-47D breast 101% | BT-549 breast 92.9% | MDA-MB-435 melanoma 102% | SW-620 colon 108% | MCF7 breast 91.1% | HCT-116 colon 106% | HCC-2998 colon 110% | KM12 colon 101%

C[C@@H]1C[C@H]2C(=O)O[C@@H](C)C(NC(=O)[C@H](Cc3cc(F)cc(F)c3)NC(=O)Nc3ccc(C4CC4)cc3F)C(=O)N3CCC[C@H]3C(=O)N3CCCC[C@H]3C(=O)N[C@@H](CO)C(=O)N2C1 (some centres not stated)
inactive: T-47D breast 21.7% | BT-549 breast 27.6% | MDA-MB-435 melanoma 17.9% | SW-620 colon 35.8% | MCF7 breast 16.1% | HCT-116 colon 10.6% | HCC-2998 colon 24% | KM12 colon 38%

O=C(NNc1nc2cc(F)c(F)cc2n2cccc12)c1cnccn1
inactive: T-47D breast 13.6% | BT-549 breast 43.7% | MDA-MB-435 melanoma 37.1% | SW-620 colon 27.4% | MCF7 breast 14% | HCT-116 colon 17.5% | HCC-2998 colon 40.9% | KM12 colon 22.3%

CC(C)(C)c1ccc(C(=O)Nc2nc3ccc(O)cc3s2)cc1
inactive: T-47D breast 28.5% | BT-549 breast 62.9% | MDA-MB-435 melanoma 34.3% | SW-620 colon 14.2% | MCF7 breast 15.8% | HCT-116 colon 45.6% | HCC-2998 colon 14.7% | KM12 colon 14%

COc1ccc(N2CCN(C3=C(Cl)C(=O)C(C)=C(C)C3=O)CC2)cc1
inactive: T-47D breast 30% | BT-549 breast 117% | MDA-MB-435 melanoma 105% | SW-620 colon 113% | MCF7 breast 92.1% | HCT-116 colon 99.3% | HCC-2998 colon 111% | KM12 colon 107%

O=c1c2ccccc2nc(COc2ccccc2)n1NS(=O)(=O)c1ccc(Cl)cc1
inactive: T-47D breast 74.8% | BT-549 breast 106% | SW-620 colon 64.1% | MCF7 breast 41.9% | HCT-116 colon 83.6% | HCC-2998 colon 77.6% | KM12 colon 55.2%
active: MDA-MB-435 melanoma 5.47%

Nc1ccccc1NC(=O)c1ccc(NC(=O)C/C=C/c2cccnc2)cn1
inactive: MDA-MB-435 melanoma 19% | SW-620 colon 14.5% | KM12 colon 26.2%
active: T-47D breast 8.26% | BT-549 breast 3.27% | MCF7 breast 5.84% | HCT-116 colon 4.69% | HCC-2998 colon 9.51%

Cc1nn(-c2ccccc2)c2ncnc(N/N=C/c3ccccc3)c12
inactive: T-47D breast 75% | BT-549 breast 97.4% | MDA-MB-435 melanoma 96.9% | SW-620 colon 107% | MCF7 breast 80.4% | HCT-116 colon 98.1% | HCC-2998 colon 115% | KM12 colon 80.9%

NS(=O)(=O)c1ccc(Nc2nc(Nc3ccccc3)nc3nnc(SCC(=O)NC4CCCCC4)n23)cc1
inactive: T-47D breast 104% | BT-549 breast 104% | MDA-MB-435 melanoma 110% | SW-620 colon 106% | MCF7 breast 100% | HCT-116 colon 99.8% | HCC-2998 colon 109% | KM12 colon 102%

NC(=O)c1c(NC(=O)c2ccccc2C(F)(F)F)sc2c1CCC(=O)C2
inactive: T-47D breast 14.1% | BT-549 breast 14.7% | MDA-MB-435 melanoma 14.7% | SW-620 colon 19% | HCC-2998 colon 33.3%
active: MCF7 breast 5.93% | HCT-116 colon 9.24% | KM12 colon 9.45%

O=C(c1ccc(O)c(C(=O)N2Cc3ccc(OCCC[P+](c4ccccc4)(c4ccccc4)c4ccccc4)cc3C2)c1)N1Cc2cccc(F)c2C1
inactive: T-47D breast 38.7% | BT-549 breast 65.9% | MDA-MB-435 melanoma 57.1% | SW-620 colon 76.2% | MCF7 breast 51.9% | HCT-116 colon 96.9% | HCC-2998 colon 68.4% | KM12 colon 57.8%

NS(=O)(=O)c1ccc(Nc2nc(N/N=C/c3ccc(Cl)cc3)nc(Nc3ccccc3)n2)cc1
inactive: T-47D breast 44.8% | BT-549 breast 74.9% | MDA-MB-435 melanoma 57.7% | SW-620 colon 101% | MCF7 breast 38.7% | HCT-116 colon 44.3% | HCC-2998 colon 76.4% | KM12 colon 63.3%

c1cc(-c2nc3ccc4[nH]ncc4c3c3c2CCCC3)[nH]n1
inactive: T-47D breast 73.8% | BT-549 breast 31.2% | MDA-MB-435 melanoma 10.5% | SW-620 colon 25% | MCF7 breast 40% | HCT-116 colon 25.6% | HCC-2998 colon 78.9% | KM12 colon 24%

CC1(C)[C@@H](O)CC[C@]2(C)[C@H]3CC[C@@H]4[C@H]5[C@H](C(=O)/C=C\c6ccncc6)CC[C@]5(O)CC[C@@]4(C)[C@]3(C)CC[C@@H]12
inactive: T-47D breast 68.7% | BT-549 breast 68.2% | MDA-MB-435 melanoma 14.9% | SW-620 colon 26.5% | MCF7 breast 24.6% | HCT-116 colon 14.9% | HCC-2998 colon 77.9% | KM12 colon 39.2%

CCN(CC)c1ccc2c(c1)Oc1nc(N)c(C#N)c(N)c1C2Sc1ccc(F)cc1 (configuration not stated)
inactive: BT-549 breast 56.1%
active: T-47D breast -35% | MDA-MB-435 melanoma -17.5% | SW-620 colon -80.2% | MCF7 breast -85.5% | HCT-116 colon -81.4% | HCC-2998 colon -90.9% | KM12 colon -74.1%

COc1ccc(CCOc2cc3c(cc2OC)CCN(C(=O)NCc2cocn2)C3c2ccc(C)cc2C)cc1 (configuration not stated)
active: BT-549 breast -17% | MDA-MB-435 melanoma 8.73% | HCT-116 colon 6.95%
inactive: T-47D breast 49% | SW-620 colon 23% | MCF7 breast 13.5% | HCC-2998 colon 11.5% | KM12 colon 11.4%

NC(N)=Nc1ccc(Oc2ccc(Nc3ccc(Cl)c(C(F)(F)F)c3)cc2)cc1
inactive: T-47D breast 41.1% | BT-549 breast 86.1% | MDA-MB-435 melanoma 40.3% | SW-620 colon 25.6% | HCT-116 colon 11.3%
active: MCF7 breast 2.64% | HCC-2998 colon 1.24% | KM12 colon 5.94%

COc1cc2oc(-c3cccc(C(=O)N[C@@H](CC(C)C)C(=O)OC(C)(C)C)c3)cc(=O)c2c(OC)c1OC
inactive: T-47D breast 52.7% | BT-549 breast 67.5% | MDA-MB-435 melanoma 90% | SW-620 colon 83.4% | MCF7 breast 69.9% | HCT-116 colon 62.5% | HCC-2998 colon 84% | KM12 colon 59.8%

Cn1ccnc1C(=O)/C=C/c1ccc(NC(=O)c2c(F)c(F)c(F)c(F)c2F)cc1
inactive: T-47D breast 103% | BT-549 breast 98.2% | MDA-MB-435 melanoma 107% | SW-620 colon 105% | MCF7 breast 70.8% | HCT-116 colon 101% | HCC-2998 colon 125% | KM12 colon 105%

Cc1ccc(C2=NN(C)C(=O)C3(CCCC3)C2)cc1
inactive: T-47D breast 102% | BT-549 breast 117% | MDA-MB-435 melanoma 107% | SW-620 colon 103% | MCF7 breast 89.8% | HCT-116 colon 104% | HCC-2998 colon 110% | KM12 colon 104%

CN1CCN(Cc2ccc(NC(=O)c3cncc(C#Cc4cnc5ccc(OCC6(C)COC6)nn45)c3)cc2C(F)(F)F)CC1
active: T-47D breast -49.9% | BT-549 breast -62% | MDA-MB-435 melanoma -90.9% | SW-620 colon -44.8% | MCF7 breast -76% | HCT-116 colon -75.5% | HCC-2998 colon -89.6% | KM12 colon -82.1%

COc1cc(OC)c(S(N)(=O)=O)cc1C(=O)/C=C/c1ccc(C)cc1
active: T-47D breast 2.31% | MDA-MB-435 melanoma 8.41% | SW-620 colon 6.29% | HCC-2998 colon 8.59% | KM12 colon -1.47%
inactive: BT-549 breast 21.2% | MCF7 breast 12.2% | HCT-116 colon 11.4%

C=CCn1c(SCC(=O)Nc2ccc(C(=O)/C=C/c3cccc([N+](=O)[O-])c3)cc2)nnc1-c1c[nH]c2ccccc12
inactive: T-47D breast 59.8% | BT-549 breast 117% | MDA-MB-435 melanoma 98.4% | SW-620 colon 98.7% | MCF7 breast 25.4% | HCC-2998 colon 86% | KM12 colon 93.4%
active: HCT-116 colon -32.6%

CCCCCCCn1cc2c(N[C@H](C)c3ccccc3)ncnc2n1
inactive: T-47D breast 99.7% | BT-549 breast 102% | MDA-MB-435 melanoma 103% | SW-620 colon 117% | MCF7 breast 90.3% | HCT-116 colon 104% | HCC-2998 colon 116% | KM12 colon 100%

Cc1ccc(NC(=O)c2ccc(CN3CCOCC3)c(C(F)(F)F)c2)cc1Oc1ccc(-c2[nH]nc3ncnc(N)c23)cc1
inactive: T-47D breast 11% | BT-549 breast 66.8% | MDA-MB-435 melanoma 47.7% | SW-620 colon 110% | MCF7 breast 55.8% | HCT-116 colon 55.4% | HCC-2998 colon 75.2% | KM12 colon 25.4%

CNC(=O)c1cc(Oc2ccc3nc(NC(=O)c4cccc(OC(F)(F)F)c4)sc3c2)ccn1
inactive: T-47D breast 63.1% | BT-549 breast 137% | MDA-MB-435 melanoma 79% | SW-620 colon 103% | MCF7 breast 77.6% | HCT-116 colon 75.5% | HCC-2998 colon 108% | KM12 colon 85.6%

Cc1cc(-c2ccc(Cl)cc2)n(Cc2nnc(SCC(=O)Nc3ccc(S(N)(=O)=O)cc3)n2C2CCCCC2)n1
inactive: T-47D breast 108% | BT-549 breast 124% | MDA-MB-435 melanoma 109% | SW-620 colon 107% | MCF7 breast 91% | HCT-116 colon 107% | HCC-2998 colon 110% | KM12 colon 108%
